Hits are enriched below; roughly 3.2% of the tested compounds scored in any of these assays.
mTORC1 inh: inhibitors of mTORC1 signaling in Tsc2-/- p53-/- MEF cells. Tsc2-/- p53-/- MEF, phospho-rpS6 immunofluorescence/PI, 24 h. Potency, µM (top dose mostly 38.3 µM), hits mostly inhibitors. actives 0.78% (n = 44,000). AID 493208; note: nearly all actives have a fitted effect of over 50% in size
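Tsc2-/-, p53-/- mouse embryonic fibroblasts (empty-vector line) exposed to compound 24 hrs at 37 C, fixed, immunostained for phospho-rpS6 and counterstained with propidium iodide. Acumen laser scanning gives % positive cells from Alexa 488/PI ratio, thresholded using 7.5 nM rapamycin; PI count gives viability.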
S16 F2sN tox: toxic to S16 Pmp22-F2sN Schwann cells; S16 Pmp22-F2sN Schwann cells viability, CellTiter-Glo, 24 h; Potency, µM (doses to about 57.5 µM), usual class: cytotoxic; actives 0.48% (n = 43,000); AID 1508642; note: nearly all actives have a fitted effect of over 65% in size
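S16 Schwann cells carrying the Pmp22-F2sN reporter, seeded in 1536-well format, were exposed to library compounds for 24 h at 37C. Viability was read as CellTiter-Glo luminescence after 15 min at room temperature.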
p53null 32C kill: kills p53 null cells at the permissive temperature; actives 0.62% (n = 55,000); Potency, µM (highest dose often 46.1 µM), actives largely listed as cytotoxic; H1299-neo p53 null cells, ATP luminescence, 24 h, 32C; AID 903; note: nearly all actives have a fitted effect of over 55% in size
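AC50 values derive from Hill modelling of qHTS concentration-response data (up to 46 uM) in H1299-neo cells. Cells were treated 24 h at 32C following overnight attachment at 37C; viability was read as cellular ATP.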
PMP22 txn prim: modulates PMP22 transcription in S16 Schwann cells | Potency, µM (titrated, usually from 57.5 µM), actives largely listed as inhibitors | S16 Pmp22-F2sN Schwann cells (luciferase reporters placed in the Pmp22 gene), FLuc/NLuc coincidence luminescence, 24 h | actives 2% (n = 43,000) | AID 1508649; active = clear falling dose curves in both reporters; inconclusive = both reporters move, but less clearly or upward; inactive = either reporter flat; the % is the NLuc reporter signal
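Luminescent read-out of sequential FLuc and NLuc signals from a reporter embedded in the Pmp22 3' UTR of S16 Schwann cells, taken after 24 h compound exposure at 37C; compounds reducing both signals score as inhibitors of expression.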
p53null 39C kill: p53 null cell cytotoxicity, nonpermissive temperature | Potency, µM (top dose mostly 46.1 µM), most hits filed as cytotoxic | actives 0.97% (n = 55,000) | H1299 p53-null (neo) cells, 39C, ATPlite viability, 24 h | AID 904; note: nearly all actives have a fitted effect of over 50% in size
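Luminescent ATP signal reported cell survival after H1299 lines (neo, p53 null; or p53 A138V) received up to 46 uM compound and 24 hr incubation at 39C.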
Numbers stand for hits; n = inactive; u = inconclusive; x = not tested or not shown; [ ] = dose if it differs, or a comment. Unless noted, calls come from the whole dose curve; as a rule, active = well fitted curve in the direction sought with a large enough effect; inconclusive = small, poorly fitted or top-dose-only effect, or another doubt; inactive = no such curve, though single readings can be large; an effect the other way counts as inactive or inconclusive.

SMILES	mTORC1 inh	S16 F2sN tox	p53null 32C kill	PMP22 txn prim	p53null 39C kill
COc1ccc(NC(=O)C(NC(=O)/C=C\c2ccc3c(c2)OCO3)c2ccccc2)cc1 (configuration not stated)	10µM	n	n	n	n
CCOc1c(Br)cc(C2CC(=O)Nc3cc4c(cc32)OCO4)cc1OC (configuration not stated)	15µM	u	n	u	u
CCCCNC(=O)CSc1nc2ccccc2nc1Cc1ccc(Cl)cc1	n	n	n	u	n
CC1CCCN(CCCNC(=O)c2ccc3c(c2)N(Cc2ccc(Cl)cc2)C(=O)c2ccccc2S3(=O)=O)C1 (configuration not stated)	13.1µM	u	u	u	15.8µM
O=C(NCCc1nc2ccccc2n1CCOc1ccc(Cl)cc1)C1CCCCC1	n	x	n	x	13µM
Cc1ccc(C)c(NC(=O)Cn2nnc(C(=O)NCc3ccco3)c2N)c1	n	u	n	10.1µM	n
COc1cccc(NC(=O)C(=O)NCCc2csc3nc(-c4ccccc4C)nn23)c1	n	n	n	n	n
COc1ccc(C(=O)COC(=O)c2cccc(NC(=O)c3ccc(OC)c(OC)c3)c2)cc1	n	n	15.8µM	n	u
Cc1ccccc1CC1C(=O)Nc2ccc(Br)cc21 (configuration not stated)	n	u	n	n	n
CC(=O)c1cccc(NS(=O)(=O)c2cc(-c3cnc(C4CC4)o3)ccc2C)c1	n	u	n	17µM	n
COc1ccc(OCC(O)Cn2c(=N)n(CCN3CCCCC3)c3ccccc32)cc1 (configuration not stated)	x	u	n	u	u
COc1cccc(NC(=O)CSc2c3c(nc4ccccc24)CCCC3)c1	u	u	n	u	n
Cc1ccc(CNC(=O)Cn2c(SCC(=O)Nc3ccc(F)cc3)nc3ccccc32)cc1	u	u	u	u	12.6µM
Cc1cccc(C)c1Nc1c(-c2ccsc2)nc2ccc(Cl)cn12	n	n	n	n	n
Cc1cc(C)cc(NC(=O)C2CCN(c3nnc(-n4c(C)ccc4C)s3)CC2)c1	n	n	n	n	n
CCc1ccc(N2CCn3c2nc2c3c(=O)n(Cc3c(F)cccc3Cl)c(=O)n2C)cc1	n	n	n	n	13µM
CCOc1ccccc1NC(=O)c1cc(S(=O)(=O)NC2CCCC2)ccc1F	n	n	n	n	n
CCCCc1ccc(Nc2cc(C)nc(-n3nc(C)cc3C)n2)cc1	n	u	n	15µM	13µM
CCOc1ccc(S(=O)(=O)Nc2ccc3oc(C)c(C(=O)OCCOC)c3c2)cc1	n	n	n	u	n
CCCn1c(C(C)NC(=O)c2ccccc2)nc2ccccc21 (configuration not stated)	x	x	n	x	n
CCOC(=O)c1ccccc1N/C=C/C(=O)c1cccs1	x	x	x	x	n[1.84 µM]
CCC1CCCCN1CCCNC(=O)c1ccc2c(c1)N(Cc1ccc(Cl)cc1)C(=O)c1ccccc1S2(=O)=O (configuration not stated)	u	u	n	u	25.1µM
CCN1C(C(=O)c2ccccc2)=C(OC(=O)c2ccccc2OC)c2ccccc2S1(=O)=O	n	n	u	u	13µM
COc1cc(CNc2ccc3[nH]c(=O)[nH]c3c2)cc(Br)c1OCc1ccc(F)cc1	n	u	n	1.9µM	n
COc1cc(C(=O)NC(c2ccc(Cl)cc2)c2cc(Cl)c3cccnc3c2O)cc(OC)c1OC (configuration not stated)	n	3.2µM	u	u	n
O=S1(=O)N=C(Nc2nc3c(s2)CCCC3)c2ccccc21	x	x	11µM	x	5.6µM
CC(C)NC(=O)C1CCC(Cn2c(=O)c3sccc3n(CC(=O)Nc3ccccc3)c2=O)CC1 (configuration not stated)	n	25µM	n	u	n
COc1cc(OC)c(NC(=O)Nc2ccc3c(c2)N(C)C(=O)c2ccccc2S3)cc1Cl	n	u	n	u	n
CCCc1cc(=O)n2[nH]c(-c3ccc(C)cc3)nc2n1	n	n	u	u	n
